# From PubChem BioAssay (NCI)
# Compounds without any hit were thinned out: in the full panel of roughly 83,000, 20% have a hit.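 96-well plates, one dose, 48 hours. Percent growth reported; active if below 10.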 Values without a mark were called inactive. Active and inactive are the calls of the source.
# Tested on: A549/ATCC NSCLC
# Test: NCI-60 one-dose screen, 48 h (100 = growth as untreated, 0 = no growth, -100 = all killed)
# Conditions: 10 µM
row,Compound,growth
1,C[n+]1c2ccccc2nc2ccccc21,24.1%
2,C=CCn1c(SCC(=O)Nc2ccc(C(=O)/C=C/c3ccc(OC)cc3)cc2)nnc1-c1ccc(OC)c(OC)c1,85.8%
3,Cc1n[nH]c(C)c1N=Nc1cccc2c1C(=O)c1ccccc1C2=O,105%
4,CC[C@H]1OC(=O)[C@H](C)[C@@H](O[C@H]2C[C@@](C)(OC)[C@@H](O)[C@H](C)O2)[C@H](C)[C@@H](O[C@@H]2O[C@H](C)C[C@H](N(C)C)[C@H]2O)[C@](C)(OC)C/C(C)=C2/O[C@@]1(C)C=C2C,61.9%
5,CCOC(=O)CN(c1sc(C)c(C)c1C(=O)OCC)S(=O)(=O)c1ccc(C)cc1,91.6%
6,Cc1noc(C)c1CSc1ccccc1C(=O)N1CCN(c2cccc(C(F)(F)F)c2)CC1,73.7%
7,O=C(CCCSc1nc(-c2ccccc2)cc(-c2ccc(Cl)cc2)n1)NO,5.6% (active)
8,O=C(Nc1ccc(F)cc1)c1cc2ccccc2cc1O,75.8%
9,COc1ccc(-c2cc(-c3ccccc3)nc(SCCCCCCC(=O)NO)n2)cc1,50.1%
10,COc1cc2c(cc1NC(=O)C(F)(F)F)-c1ccc(NC(=O)C(F)(F)F)cc1C2,92.2%
11,S=C(NCc1ccccc1)NCc1ccccc1,86.1%
12,NNC(=O)Oc1c(Cl)cc(Cl)cc1[N+](=O)[O-],96.9%
13,Cc1c(Cl)cccc1NC(=O)CN1CCOCC1,106%
14,O=C1c2ccccc2C(=O)N1CCCCNc1ccccc1,78.2%
